# Assay outcomes deposited in PubChem by National Center for Advancing Translational Sciences (NCATS).
# FMDV inh: foot and mouth disease virus antiviral activity; Potency, µM (titrated, usually from 57.9 µM), for inactives: at the top dose activity change, negative = inhibition, most hits filed as inhibitors; FMDV antiviral cell-based qHTS; 1.2% of 410,000 active; calls by dose curve; tested in HEK293T cells; further: read-out not given here; potency means the concentration at half of the fitted maximal effect; nearly all actives have a fitted effect of over 45% in size
# Giardia FBPA inh: inhibitors of Giardia lamblia fructose-1,6-bisphosphate aldolase; purified Giardia FBPA; Potency, µM (highest dose often 59.6 µM), for the others: at the top dose activity, negative = inhibition, actives largely listed as inhibitors; AID 2451; 0.71% of 290,000 active; further: potency means the concentration at half of the fitted maximal effect; nearly all actives have a fitted effect of over 55% in size
# Target sequence (A8B2U2 whole entry, looked up): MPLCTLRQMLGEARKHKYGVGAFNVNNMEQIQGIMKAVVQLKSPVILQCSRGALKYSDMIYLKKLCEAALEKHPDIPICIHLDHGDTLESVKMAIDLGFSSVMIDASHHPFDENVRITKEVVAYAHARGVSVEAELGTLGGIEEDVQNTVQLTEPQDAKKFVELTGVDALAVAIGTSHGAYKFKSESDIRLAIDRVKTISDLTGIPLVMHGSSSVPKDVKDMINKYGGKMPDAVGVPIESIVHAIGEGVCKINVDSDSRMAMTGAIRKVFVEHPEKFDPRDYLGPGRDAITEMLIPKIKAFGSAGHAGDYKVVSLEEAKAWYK
#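 40 nM FBPA preincubated 10 min at RT with compound (up to 57.5 uM final), then substrate plus GAPDH/TPI/NAD/arsenate coupling and diaphorase/resazurin added. Fluorescence read after 20 min at RT, 525/598 nm.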
# HCMV antiviral: blocks human cytomegalovirus replication | HFF cells, HCMV-luciferase reporter, 72 h; stronger effect = lower value | activity change, negative = inhibition, % at 57.5 µM | 4.5% of 410,000 active | AID 1259415; in the data active means activity change below about -60%; inconclusive means no clear call, values can overlap the other calls; inactive means above about -39%
#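 Steps: HFFs plated, 16 h 37C; compounds added; HCMV-luciferase added to MOI 1 PFU/cell; 72 h 37C; OneGlo reagent, 5 min room temperature; luminescence read, normalized to controls.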
# Vaccinia mCherry: vaccinia inhibition (mCherry reporter); Vaccinia virus mCherry reporter infection, fluorescence; Potency, µM (titrated, usually from 36.5 µM), inactives show at the highest dose activity change, negative = inhibition, most hits filed as inhibitors; 0.63% of 310,000 active; AID 720579; calls by dose curve; tested in A549 cells; further: potency means the concentration at half of the fitted maximal effect; nearly all actives have a fitted effect of over 35% in size
# HCV inhibitor: blocks hepatitis C virus | 3.4% of 340,000 active | Huh7.5.1 HCVcc-Cre infection, luciferase reporter, 44 h | AID 651820 | Potency, µM (top dose mostly 41.8 µM), inactives show top-dose activity change, negative = inhibition, hits mostly inhibitors; further: potency means the concentration at half of the fitted maximal effect
#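 Reporter virus HCVcc-Cre (~0.5 moi) infects cells exposed to compound; seeding density 1,000 cells/well with 4 h settling beforehand. Luminescence, 15 sec read, taken 44 h post-infection following a 15 min RT substrate incubation.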
# Vaccinia Venus: vaccinia inhibition (Venus reporter); Potency, µM (titrated, usually from 36.5 µM), inactives show top-dose activity change, negative = inhibition, actives largely listed as inhibitors; 0.46% of 330,000 active; Vaccinia virus Venus reporter expression, fluorescence; calls by dose curve; tested in A549 cells; further: potency means the concentration at half of the fitted maximal effect; nearly all actives have a fitted effect of over 30% in size
# * = called active by the depositor; i = inactive; ? = inconclusive; nt = not tested or not shown; + = active, no number; [ ] = remark or other dose. Most compounds without a hit are left out; they make up all but 7.5% or so of the library. Unless noted, the call rests on the fitted dose curve; in most records, active means well fitted curve in the direction sought with a large enough effect; inconclusive means small, poorly fitted or top-dose-only effect, or another doubt; inactive means no such curve, though single readings can be large; an effect the other way counts as inactive or inconclusive. On the % scale 0 is the no-effect control and ±100 the full control effect.
SMILES,FMDV inh,Giardia FBPA inh,HCMV antiviral,Vaccinia mCherry,HCV inhibitor,Vaccinia Venus
O=C(c1ccco1)N1CCN(C(=O)c2ccccc2OCc2ccccc2)CC1,0%,nt,-18,-2%,0%,-16%
O=C1C=CC(=O)c2c(O)c(Cl)c(Cl)c(O)c21,-11%,13µM*,nt,-7%,nt,0%
COc1ccccc1/C=C(\NC(=O)c1ccc(OC)c(OC)c1)C(=O)Nc1ccc([N+](=O)[O-])cc1,-5%,3%,-22,i,-17%,-11%
Cc1ccc(OCC(=O)Nc2ccc3c(c2)OCCO3)cc1C,-21%,-4%,-63*,?,-5%,-13%
Cc1ccc(-n2c3nc(=O)[nH]c(=O)c-3cc3cc([N+](=O)[O-])ccc32)cc1,32µM*,-18%,-23,?,31%,-30%
COc1ccc(C=C2C(=O)NC(=S)NC2=O)cc1OC,-27%,nt,-26,-13%,-3%,-8%
CCSc1nnc(NC(=O)NC(CC)(C(F)(F)F)C(F)(F)F)s1,?,0%,-79*,nt,?,28µM*
CCc1cc(CNC(=O)c2ccc3nc(Cc4ccc(OC)c(OC)c4)oc3c2)on1,-21%,nt,-15,nt,4.5µM*,nt
CCCN1C(C(=O)c2ccccc2)=C(OC(=O)c2ccc(C)cc2)c2ccccc2S1(=O)=O,-13%,nt,-85*,-29%,nt,-25%
O=C(CCNC(=O)c1ccccc1Cl)Nc1cccc(S(=O)(=O)N2CCOCC2)c1,6%,nt,-27,nt,3%,nt
COc1ccccc1CNC(=O)CN(C)S(=O)(=O)c1ccc(Br)s1,-3%,3%,-13,-13%,-1%,-5%
O=C1CN=C(c2ccc[nH]2)c2cc(Cl)ccc2N1,-9%,-9%,-94*,i,0%,-10%
CCOC(=O)c1cc2c(=O)n3ccccc3nc2n(Cc2ccco2)c1=NC(=O)c1cc(C)cc(C)c1,0%,nt,-77*,?,nt,10µM*
Cc1ccc(NC(=O)c2ccc3c(=O)n4c(nc3c2)CCC4)cc1S(=O)(=O)N(C)C,-24%,nt,-27,-6%,?,-16%
CCC(C)C(NC(N)=O)C(=O)Nc1ccc(S(=O)(=O)Nc2ccc(OC)cc2)cc1 (centres undefined),14%,-3%,-102*,-2%,-17%,0%
Cc1c(C(=O)Nc2ccc(C(=O)O)cc2)nnn1-c1ccccc1,10µM*,nt,-74*,1%,nt,-6%
Oc1ccc(C=NNC(=S)Nc2ccccc2)nc1,43%,nt,-97*,?,nt,?
CCNC(=O)C1CCCN(c2nnc(C)c3c(C)n(-c4ccc(C)cc4)nc23)C1 (centres undefined),-20%,nt,-28,-18%,nt,-15%
CNc1nc(Cl)nc2c1ncn2CC(COC(=O)C(C)(C)C)COC(=O)C(C)(C)C,nt,-13%,nt,nt,nt,nt
CC(C)=CCC/C(C)=C/CNC(=O)C[C@H]1C[C@H](C(=O)N2CCCCC2)[C@@]2(C)c3[nH]c4cc(-c5ccco5)ccc4c3CCN2C1=O,-16%,nt,-12,?,-29%,?
O=C(NCc1cccnc1)c1ccccc1NS(=O)(=O)c1ccc(Br)cc1,8%,nt,-17,nt,5%,nt
O=C(Nc1ccc(S(=O)(=O)N2CCCC2)cc1)C1COc2ccccc2O1 (centres undefined),-15%,0%,-16,-7%,?,-1%
CCOC(=O)/C=C1/N(C)c2ccccc2C1(C)C,-9%,-5%,-30,i,10%,-14%
C=CCNc1nc2ccccc2nc1NS(=O)(=O)c1ccc(OC)cc1,-3%,-20%,-5,i,-1%,-11%
CC(C)n1c(=S)[nH]c2ccccc2c1=O,9%,-15%,?,i,-16%,-9%
SMILES,FMDV inh,Giardia FBPA inh,HCMV antiviral,Vaccinia mCherry,HCV inhibitor,Vaccinia Venus
Cc1c(-n2c(SCC(C)C)nc3ccccc3c2=O)c(=O)n(-c2ccccc2)n1C,0%,5%,-64*,-11%,-3%,-13%
O=C(c1c[nH]c2ccccc12)C(Cl)c1ccccc1 (centres undefined),?,-4%,-100*,?,-28%,?
COc1ccc(OC)c(N(CCN2C(=O)c3ccccc3C2=O)C(=O)CCl)c1,?,nt,-98*,?,nt,-29%
Cn1c(CN2CCCC2)nc2cc(NC(=O)COc3ccc(Cl)cc3)ccc21,nt,5%,6,16%,?,0%
Cn1c(-c2ccc3c(c2)OCO3)cc(=O)c2ccccc21,0%,-7%,-27,-8%,13%,-10%
Cc1cc(N2CCN(C)CC2)nc2ccc(NC(=O)c3ccc(C(C)(C)C)cc3)cc12,?,nt,-106*,?,nt,14µM*
Cc1ccc(CNC(=O)c2c(-c3cccc(Br)c3)noc2C)o1,-29%,nt,-11,-10%,nt,-16%
Cc1cc(OCC(=O)Nc2ccc(N3CCN(C(=O)c4ccco4)CC3)cc2)cc(C)c1Cl,6.3µM*,15%,-36,?,?,?
Cc1noc(C)c1CSCC(=O)Nc1ccccc1N1CCCCC1,nt,nt,nt,nt,-25%,nt
CCNC(=S)N1CCN(c2ccccc2OCC)CC1,-17%,14%,-31,-11%,15%,-15%
CCOC(=O)N1CCN(C(=O)CSCC(=O)Nc2nc(-c3cccs3)cs2)CC1,14µM*,-8%,29,nt,13µM*,nt
COC(=O)/C(=C\c1ccc(O)cc1)c1nc2ccccc2[nH]1,46%,-11%,29,-15%,-9%,-16%
O=C(CCCN1C(=O)S/C(=C\C=C\c2ccccc2)C1=O)Nc1ccc(O)cc1,-3%,15%,-37,?,13µM*,-17%
CN(C)CCCN1C(=O)c2cc3ccccc3cc2C1=O,-4%,6%,19,nt,13%,nt
CN(c1cccnc1)c1ncnc2[nH]ncc12,-3%,3%,0,i,15%,-11%
Cc1ccnc(Sc2ccc([N+](=O)[O-])cn2)n1,31%,-11%,-96*,nt,21%,nt
CCCS(=O)(=O)NC(=O)C1(C)CCN(C(=O)c2ccco2)C1 (centres undefined),-19%,nt,?,31%,nt,6%
Cc1ccc(-c2noc(N=O)c2NO)cc1,-14%,?,?,-13%,-16%,-5%
CCOc1ccc(NC(=O)c2ccc(CN3CCc4ccccc4C3)cc2)cc1,?,-9%,?,i,2µM*,-6%
FC(F)(F)c1cccc(NC(=S)NC2CCCC2)c1,-21%,-4%,-64*,-19%,9%,-22%
CC(OC(=O)c1cccc(NS(C)(=O)=O)c1)C(=O)Nc1ccc2c(c1)OCO2 (centres undefined),?,nt,3,?,7.1µM*,-24%
CCOC(=O)N1CCC(NC(=O)c2ccc3c(c2)N(C)C(=O)/C(=C/c2cccc(OC)c2)S3)CC1,?,nt,-19,nt,3.2µM*,nt
